# Experimental data reported in publication PMC4336329 (PLoS ONE, 2015).
# Out of some 310,000 compounds screened, about 14,000 (4.5%) showed an effect of 50% or more. Effects have a minus sign here. The list comes from a sample in which strong results are over-represented; it also holds similar structures and randomly drawn compounds.
# Biological target: human ether-à-go-go-related gene (hERG) potassium channel (human, UniProt Q12809)
# Assay: primary screen, population patch clamp on CHO cells stably expressing hERG; higher = less effect of the substance
# 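Note: peak tail current of the secondary pulse compared with the same well before compound.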
# Chain of human ether-à-go-go-related gene (hERG) potassium channel (Q12809 whole entry, looked up): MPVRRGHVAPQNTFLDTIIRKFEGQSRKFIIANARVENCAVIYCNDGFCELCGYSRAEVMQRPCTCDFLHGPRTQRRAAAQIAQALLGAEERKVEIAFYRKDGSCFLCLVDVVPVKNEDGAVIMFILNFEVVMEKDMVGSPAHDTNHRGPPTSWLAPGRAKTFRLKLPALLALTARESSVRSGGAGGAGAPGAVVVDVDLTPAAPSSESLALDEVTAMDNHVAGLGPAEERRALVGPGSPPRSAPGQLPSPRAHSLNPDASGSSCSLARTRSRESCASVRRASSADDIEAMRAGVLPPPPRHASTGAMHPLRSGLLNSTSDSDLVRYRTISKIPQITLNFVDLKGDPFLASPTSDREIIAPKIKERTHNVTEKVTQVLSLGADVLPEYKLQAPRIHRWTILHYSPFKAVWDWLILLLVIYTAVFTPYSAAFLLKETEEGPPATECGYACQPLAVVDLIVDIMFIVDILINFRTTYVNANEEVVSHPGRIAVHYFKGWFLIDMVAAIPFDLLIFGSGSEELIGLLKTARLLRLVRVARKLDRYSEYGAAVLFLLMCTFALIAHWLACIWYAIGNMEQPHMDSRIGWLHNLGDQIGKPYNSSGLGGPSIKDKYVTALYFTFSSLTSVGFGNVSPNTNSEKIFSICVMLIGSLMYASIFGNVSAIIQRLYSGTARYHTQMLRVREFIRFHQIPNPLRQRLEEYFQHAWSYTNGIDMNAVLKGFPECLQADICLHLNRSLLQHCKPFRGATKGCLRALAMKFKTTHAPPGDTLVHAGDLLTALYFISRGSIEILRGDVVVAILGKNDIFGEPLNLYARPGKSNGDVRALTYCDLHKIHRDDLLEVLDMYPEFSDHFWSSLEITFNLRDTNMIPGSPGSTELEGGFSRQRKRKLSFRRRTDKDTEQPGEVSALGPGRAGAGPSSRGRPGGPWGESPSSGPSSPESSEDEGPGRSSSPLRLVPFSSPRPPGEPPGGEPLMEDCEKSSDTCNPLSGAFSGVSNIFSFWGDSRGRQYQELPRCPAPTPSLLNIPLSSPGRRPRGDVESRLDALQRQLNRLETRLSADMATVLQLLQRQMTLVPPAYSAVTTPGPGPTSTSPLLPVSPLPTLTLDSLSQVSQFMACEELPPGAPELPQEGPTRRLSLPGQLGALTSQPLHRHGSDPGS
row,SMILES,"hERG current change (%, negative = inhibition) at 10uM [%]"
1,O=C(c1ccc(-c2ccc([N+](=O)[O-])cc2)o1)N1CCCCC1,-58.4
2,O=C(N/C(=C\c1cccc([N+](=O)[O-])c1)C(=O)N1CCOCC1)c1cccc(Br)c1,-4.26
3,CN(C)/C=C/C(=O)c1ccc2noc(-c3ccc(F)cc3)c2c1,-9.41
4,CCCc1cc(=O)oc2cc(C)cc(OCC(=O)NCc3ccncc3)c12,-69.5
5,CC(=O)Nc1ccc(-c2sc(Nc3ccccc3)n[n+]2C)cc1.[Cl-],27.5
6,Cc1ccccc1COC(=O)c1cc([N+](=O)[O-])ccc1N1CCOCC1,-18.8
7,O=C(CSc1nc2ncc(Cl)cc2[nH]1)Nc1cccc(F)c1,12.8
8,CSc1ccc(CN2CCCC(CO)(Cc3ccccc3)C2)cc1 (centres unmarked),-60.7
9,Cc1cc(C(=O)N/N=C/c2ccc(OC(=O)c3ccccc3Br)cc2)n[nH]1,3.23
10,CC(C)CN(C(=O)CN(C)C(=O)Cc1ccccc1Cl)c1c(N)n(CC(C)C)c(=O)[nH]c1=O,20.7
11,Cc1ccc(S(=O)(=O)Nc2cc(C(=O)NCCN(C)C)ccc2N2CCCC2)cc1,-6.83
12,Cc1ccc(-c2nnc(N(C)C(=O)c3ccncc3)s2)cn1,1.62
13,COCC(=O)N1CCC(Oc2ccc(C(=O)NCc3cc(C(C)C)no3)cc2)CC1,-2.22
14,CCOc1ccc(C(=O)Nc2ncn[nH]2)cc1,19.1
15,CC(OC(=O)c1ccc(NS(=O)(=O)c2cccs2)cc1)C(=O)N(C)C1CCCCC1 (centres unmarked),-0.558
16,CCCNC(=O)C1(CC2CC(c3ccccc3)=NO2)CCN(C(=O)C2CCCC2)CC1 (centres unmarked),-41.8
17,Cl.OCCNc1nc(Nc2cccc(O)c2)nc2ccccc12,-23.8
18,O=C(C[n+]1cc(-c2ccccc2)n2c1CCC2)Nc1nc(-c2ccc(F)cc2)cs1.[Cl-],-20.3
19,COc1ccc(CCN(C)C(=O)CCCN2C(=O)c3cccc4cccc(c34)C2=O)cc1OC,-35.5
20,O=C(OCC(=O)N1CCN(c2ccccc2)CC1)c1cc(Cl)ccc1[N+](=O)[O-],-37

row,SMILES,"hERG current change (%, negative = inhibition) at 10uM [%]"
1,COC(=O)C1CCN(Cc2ccc(OCCCN3CCN(c4ccc([N+](=O)[O-])cc4)CC3)cc2)CC1,-73.7
2,COc1ccc(C2C=C(c3ccc(Cl)cc3)Nc3nc(NC(C)=O)nn32)cc1 (centres unmarked),-39.7
3,CCN(CC(=O)NCc1ccc(Cl)cc1)C(=O)Cc1ccc(OC)cc1,-75.7
4,COc1ccc(/C=C(\NC(=O)c2ccc([N+](=O)[O-])cc2)C(=O)NCCN2CCOCC2)cc1,-70.7
5,C=C(C)C1Cc2c(C)nn(-c3ccccn3)c2C1 (centres unmarked),11
6,COc1ccc(C2=NOC(C)(c3nnc(-c4ccccc4)o3)C2)cc1 (centres unmarked),-58.3
7,O=C(NCC1CCCO1)c1cccc(Oc2ccccc2)c1 (centres unmarked),-37.5
8,CCOC(=O)c1cc(-c2ccc(OC(F)F)cc2)nc2nc(SC)[nH]c(=O)c12,-42.7
9,CC(C)c1ccc(CCNC(=O)CCNC(=O)c2ccc(Br)cc2)cc1,5.74
10,O=C(NCC1(N2CCCCC2)CCCCC1)c1ccc(NS(=O)(=O)c2ccc(F)cc2)cc1,-42.9
11,Cc1c(C)n2c(SCC(=O)NCc3ccc4c(c3)OCO4)nnc2[nH]c1=O,7.88
12,Cc1ccc(S(=O)(=O)N2CCCCC2CCNC(=O)C(=O)NCCc2ccco2)cc1 (centres unmarked),-33.1
13,CCOC(=O)c1[nH]c(C)c(C(=O)Nc2ccccc2F)c1C,-11.2
14,CCCCOc1ccc(C(O)(CCC)CCN2CCOCC2)cc1 (centres unmarked),-51.2
15,CCn1c(CSCc2ccc(F)cc2)nnc1SCC(=O)N1CCN(c2ccccc2)CC1,-58.6
16,COc1ccc(CC(=O)c2ccc(O)cc2O)cc1,-3.19
17,COC(=O)CCCc1nc2ccccc2s1,8.7
18,O=C(CNS(=O)(=O)c1ccccc1)NCC(=O)OCc1ccccc1F,13.7
19,CC(/C=N/Nc1nncc(=O)[nH]1)=C\c1ccccc1,3.08
20,N#CCOC(=O)C1CSC2(c3ccc(Br)cc3)CCC(=O)N12 (centres unmarked),8.43

row,SMILES,"hERG current change (%, negative = inhibition) at 10uM [%]"
1,CCC(=O)N1CCc2cc(S(=O)(=O)CCC(=O)N3CCN(c4ccc(F)cc4)CC3)ccc21,-2.82
2,CCN(CC)C(=O)CC(c1ccc(OC)cc1)c1c(O)cc(OC)cc1OC (centres unmarked),-1.57
3,COc1ccc2c(c1)[nH]c1c(N3CCN(Cc4ccc5c(c4)OCO5)CC3)ncnc12,-74
4,O=C(Nc1cc([N+](=O)[O-])ccc1N1CCCC1)c1ccco1,-34.5
5,COc1ccc(-c2[nH]ncc2CN2CCN(Cc3cccs3)CC2)cc1F,-31.2
6,Cc1ccc(NC(=O)CCN2CCOCC2)cc1C,14.1
7,COc1ccc(CCC(C)NCc2ccc(C(F)(F)F)cc2)cc1 (centres unmarked),-66.3
8,CCOc1ccc(CN2CCNC(=O)C2CC(=O)NCc2cc(C)n(C)n2)cc1 (centres unmarked),-1.95
9,CC(C)(C)c1ccc(-c2n[nH]c(=S)n2C2CCCC2)cc1,4.01
10,Cc1cc(Nc2ccc([N+](=O)[O-])cc2)c2ccccc2n1,-20
11,COCCNC(=S)N(CCc1c(C)[nH]c2ccc(F)cc12)Cc1cccnc1,-21.5
12,O=C(Nc1ccccc1Cl)N1CCN(c2ccc3nnc(-c4ccccc4)n3n2)CC1,-73.5
13,O=C(Nc1cccc(F)c1)N1C2CCC1CC(O)(c1cccnc1)C2 (centres unmarked),24.1
14,CN(Cc1ccccc1)C(=O)c1[nH]cnc1C(=O)NCc1ccc(CNC(=O)OC(C)(C)C)cc1,-6.68
15,O=C(NC1CC(=O)N(c2ccccc2)C1)C(=O)c1c[nH]c2ccccc12 (centres unmarked),-11.1
16,Cc1cc(N2CCN(c3ccccn3)CC2)n2cc(-c3ccccc3)nc2n1,-72.3
17,COCCNC(=O)C1(C)C=CC2(CCCCC2)N1C(=O)c1ccccc1 (centres unmarked),5.19
18,CCOC(=O)c1cnc2c(Cl)c(Cl)ccc2c1N1CCN(C)CC1.Cl,-55.5
19,CCCNC(=O)C1(CC2CC(c3ccccc3)=NO2)CCNCC1 (centres unmarked),23.5
